From PubChem BioAssay AID1159580 (chemical genetic matrix, 2015)
About 2,000 (36%) of roughly 5,500 compounds were called active. Not shown: some 18% with an inconclusive outcome. Some of the results follow. Values without a mark were called inactive. Rule as the data show it: active = normalized growth mostly below about 0.91 (no sharp cut-off); inconclusive = no clear call, values can overlap the other calls; inactive = mostly above about 0.92.

Experiment: chemical genetic growth profiling, strain panel (AID 1159580);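 also: tested at 20 µM; growth read once vehicle control cultures reached saturation at 30 °C; 1 = growth at the plate median or of vehicle wells; lower values mean less growth of the strain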
Conditions: growth OD

Which normalized growth (S. cerevisiae deletion strains, locus YJR075W, strain HOC1, active compounds read low) does the source give for `COc1cc(OC)c2c(OC)c(-c3ccc4c(c3)OCO4)c(=O)oc2c1` here?
The normalized growth was 0.972.

And the normalized growth (S. cerevisiae deletion strains, locus YKL009W, strain mrt4, active compounds read low)?
Its normalized growth is 1.

And the normalized growth (S. cerevisiae deletion strains, locus YKL068W, active compounds read low)?
Its normalized growth is 0.984.

What about the normalized growth (S. cerevisiae deletion strains, locus YKL085W, strain MDH1 (second series), active compounds read low) of the same molecule?
The normalized growth was 0.99.

What about the normalized growth (S. cerevisiae deletion strains, locus YKL085W, strain MDH1, active compounds read low) of the same molecule?
The normalized growth was 0.99.

What about the normalized growth (S. cerevisiae deletion strains, locus YKL160W, strain elf1, active compounds read low) of the same molecule?
The normalized growth was 0.931.

What about the normalized growth (S. cerevisiae deletion strains, locus YKL190W, strain CNB1, active compounds read low) of the same molecule?
Its normalized growth is 0.984.

What about the normalized growth (S. cerevisiae deletion strains, locus YKR001C, strain vps1, active compounds read low) of the same molecule?
The normalized growth was 0.927.

What about the normalized growth (S. cerevisiae deletion strains, locus YKR026C, strain gcn3, active compounds read low) of the same molecule?
The normalized growth was 0.992.

And the normalized growth (S. cerevisiae deletion strains, locus YKR091W, strain srl3, active compounds read low)?
Its normalized growth is 0.978.

What about the normalized growth (S. cerevisiae deletion strains, locus YLL001W, strain dnm1, active compounds read low) of the same molecule?
Its normalized growth is 0.97.

What about the normalized growth (S. cerevisiae deletion strains, locus YLL026W, active compounds read low) of the same molecule?
The normalized growth was 0.979.

What about the normalized growth (S. cerevisiae deletion strains, locus YLL041C, strain sdh2, active compounds read low) of the same molecule?
Its normalized growth is 0.987.

What about the normalized growth (S. cerevisiae deletion strains, locus YLR027C, strain aat2, active compounds read low) of the same molecule?
The normalized growth was 0.934.

And the normalized growth (S. cerevisiae deletion strains, locus YLR039C, strain RIC1, active compounds read low)?
The normalized growth was 0.865.

And the normalized growth (S. cerevisiae deletion strains, locus YLR058C, strain SHM2, active compounds read low)?
The normalized growth was 0.99.

And the normalized growth (S. cerevisiae deletion strains, locus YLR102C, strain apc9, active compounds read low)?
Its normalized growth is 1.

And the normalized growth (S. cerevisiae deletion strains, locus YLR113W, strain HOG1, active compounds read low)?
Its normalized growth is 0.917.

What about the normalized growth (S. cerevisiae deletion strains, locus YLR221C, strain rsa3, active compounds read low) of the same molecule?
Its normalized growth is 0.943.

And the normalized growth (S. cerevisiae deletion strains, locus YLR258W, strain gsy2, active compounds read low)?
The normalized growth was 0.959.

And the normalized growth (S. cerevisiae deletion strains, locus YLR262C, strain YPT6 (second series), active compounds read low)?
Its normalized growth is 0.783 (active).

What about the normalized growth (S. cerevisiae deletion strains, locus YLR262C, strain YPT6, active compounds read low) of the same molecule?
Its normalized growth is 0.879.

And the normalized growth (S. cerevisiae deletion strains, locus YLR268W, strain sec22, active compounds read low)?
The normalized growth was 0.946.

And the normalized growth (S. cerevisiae deletion strains, locus YLR320W, strain mms22, active compounds read low)?
Its normalized growth is 0.867 (active).

What about the normalized growth (S. cerevisiae deletion strains, locus YLR330W, strain CHS5, active compounds read low) of the same molecule?
Its normalized growth is 0.991.

And the normalized growth (S. cerevisiae deletion strains, locus YLR342W, strain FKS1 (second series), active compounds read low)?
Its normalized growth is 0.952.

What about the normalized growth (S. cerevisiae deletion strains, locus YLR342W, strain FKS1, active compounds read low) of the same molecule?
Its normalized growth is 0.957.

What about the normalized growth (S. cerevisiae deletion strains, locus YLR357W, strain rsc2, active compounds read low) of the same molecule?
The normalized growth was 0.997.

What about the normalized growth (S. cerevisiae deletion strains, locus YLR370C, strain arc18, active compounds read low) of the same molecule?
Its normalized growth is 0.981.

What about the normalized growth (S. cerevisiae deletion strains, locus YLR371W, strain rom2, active compounds read low) of the same molecule?
Its normalized growth is 0.984.

What about the normalized growth (S. cerevisiae deletion strains, locus YLR384C, strain iki3, active compounds read low) of the same molecule?
Its normalized growth is 0.977.

What about the normalized growth (S. cerevisiae deletion strains, locus YLR418C, strain cdc73, active compounds read low) of the same molecule?
Its normalized growth is 0.849.

What about the normalized growth (S. cerevisiae deletion strains, locus YML016C, strain PPZ1, active compounds read low) of the same molecule?
Its normalized growth is 0.985.

What about the normalized growth (S. cerevisiae deletion strains, locus YML032C, strain rad52, active compounds read low) of the same molecule?
The normalized growth was 0.995.

And the normalized growth (S. cerevisiae deletion strains, locus YML120C, strain ndi1, active compounds read low)?
Its normalized growth is 0.998.

What about the normalized growth (S. cerevisiae deletion strains, locus YML124C, strain tub3, active compounds read low) of the same molecule?
Its normalized growth is 0.986.

What about the normalized growth (S. cerevisiae deletion strains, locus YMR058W, strain fet3, active compounds read low) of the same molecule?
Its normalized growth is 0.962.

And the normalized growth (S. cerevisiae deletion strains, locus YMR078C, strain ctf18, active compounds read low)?
Its normalized growth is 0.991.

What about the normalized growth (S. cerevisiae deletion strains, locus YMR125W, strain sto1, active compounds read low) of the same molecule?
The normalized growth was 1.

What about the normalized growth (S. cerevisiae deletion strains, locus YMR129W, active compounds read low) of the same molecule?
Its normalized growth is 0.989.

What about the normalized growth (S. cerevisiae deletion strains, locus YMR205C, strain PFK2, active compounds read low) of the same molecule?
Its normalized growth is 0.866 (active).

What about the normalized growth (S. cerevisiae deletion strains, locus YMR223W, strain ubp8, active compounds read low) of the same molecule?
The normalized growth was 0.981.

What about the normalized growth (S. cerevisiae deletion strains, locus YMR231W, strain pep5, active compounds read low) of the same molecule?
Its normalized growth is 0.973.

What about the normalized growth (S. cerevisiae deletion strains, locus YMR263W, strain SAP30, active compounds read low) of the same molecule?
The normalized growth was 0.966.

And the normalized growth (S. cerevisiae deletion strains, locus YMR307W, strain GAS1, active compounds read low)?
Its normalized growth is 0.905.

What about the normalized growth (S. cerevisiae deletion strains, locus YNL067W, strain RPL9B, active compounds read low) of the same molecule?
Its normalized growth is 0.99.

What about the normalized growth (S. cerevisiae deletion strains, locus YNL071W, strain lat1, active compounds read low) of the same molecule?
Its normalized growth is 0.816 (active).

And the normalized growth (S. cerevisiae deletion strains, locus YNL128W, strain TEP1, active compounds read low)?
The normalized growth was 1.

What about the normalized growth (S. cerevisiae deletion strains, locus YNL153C, strain GIM3, active compounds read low) of the same molecule?
The normalized growth was 0.988.

What about the normalized growth (S. cerevisiae deletion strains, locus YNL183C, strain NPR1, active compounds read low) of the same molecule?
Its normalized growth is 0.888.

And the normalized growth (S. cerevisiae deletion strains, locus YNL209W, strain ssb2, active compounds read low)?
The normalized growth was 0.987.

What about the normalized growth (S. cerevisiae deletion strains, locus YNL233W, strain BNI4, active compounds read low) of the same molecule?
The normalized growth was 0.965.

What about the normalized growth (S. cerevisiae deletion strains, locus YNL248C, strain rpa49, active compounds read low) of the same molecule?
Its normalized growth is 0.978.

And the normalized growth (S. cerevisiae deletion strains, locus YNL250W, strain rad50, active compounds read low)?
Its normalized growth is 0.997.

And the normalized growth (S. cerevisiae deletion strains, locus YNL271C, strain bni1, active compounds read low)?
The normalized growth was 0.987.

What about the normalized growth (S. cerevisiae deletion strains, locus YNL298W, strain CLA4, active compounds read low) of the same molecule?
Its normalized growth is 0.997.

And the normalized growth (S. cerevisiae deletion strains, locus YNL307C, strain MCK1, active compounds read low)?
Its normalized growth is 0.792 (active).

What about the normalized growth (S. cerevisiae deletion strains, locus YNL322C, strain KRE1 (second series), active compounds read low) of the same molecule?
The normalized growth was 0.993.

What about the normalized growth (S. cerevisiae deletion strains, locus YNL322C, strain KRE1, active compounds read low) of the same molecule?
The normalized growth was 0.993.

And the normalized growth (S. cerevisiae deletion strains, locus YNR049C, strain mso1, active compounds read low)?
The normalized growth was 0.992.

And the normalized growth (S. cerevisiae deletion strains, locus YNR052C, strain pop2, active compounds read low)?
The normalized growth was 0.991.

What about the normalized growth (S. cerevisiae deletion strains, locus YOL006C, strain TOP1, active compounds read low) of the same molecule?
Its normalized growth is 0.89.

What about the normalized growth (S. cerevisiae deletion strains, locus YOL012C, strain htz1) of the same molecule?
Its normalized growth is 0.711.

And the normalized growth (S. cerevisiae deletion strains, locus YOL147C, strain pex11, active compounds read low)?
Its normalized growth is 0.985.

And the normalized growth (S. cerevisiae deletion strains, locus YOR001W, strain rrp6, active compounds read low)?
Its normalized growth is 0.991.

What about the normalized growth (S. cerevisiae deletion strains, locus YOR061W, strain CKA2, active compounds read low) of the same molecule?
The normalized growth was 0.989.

What about the normalized growth (S. cerevisiae deletion strains, locus YOR069W, strain VPS5, active compounds read low) of the same molecule?
The normalized growth was 0.988.

And the normalized growth (S. cerevisiae deletion strains, locus YOR070C, strain gyp1, active compounds read low)?
Its normalized growth is 0.977.

What about the normalized growth (S. cerevisiae deletion strains, locus YOR080W, strain dia2, active compounds read low) of the same molecule?
The normalized growth was 0.989.

What about the normalized growth (S. cerevisiae deletion strains, locus YOR083W, strain WHI5, active compounds read low) of the same molecule?
The normalized growth was 0.937.

And the normalized growth (S. cerevisiae deletion strains, locus YOR106W, strain vam3, active compounds read low)?
The normalized growth was 0.957.

And the normalized growth (S. cerevisiae deletion strains, locus YOR136W, strain idh2, active compounds read low)?
The normalized growth was 0.99.

What about the normalized growth (S. cerevisiae deletion strains, locus YOR144C, strain elg1, active compounds read low) of the same molecule?
The normalized growth was 0.982.

What about the normalized growth (S. cerevisiae deletion strains, locus YOR184W, strain ser1, active compounds read low) of the same molecule?
The normalized growth was 0.891.

What about the normalized growth (S. cerevisiae deletion strains, locus YOR231W, strain MKK1, active compounds read low) of the same molecule?
The normalized growth was 0.943.

And the normalized growth (S. cerevisiae deletion strains, locus YOR265W, strain rbl2, active compounds read low)?
The normalized growth was 0.981.

And the normalized growth (S. cerevisiae deletion strains, locus YOR270C, strain vph1, active compounds read low)?
Its normalized growth is 0.835.

What about the normalized growth (S. cerevisiae deletion strains, locus YOR290C, strain snf2, active compounds read low) of the same molecule?
Its normalized growth is 0.932.

What about the normalized growth (S. cerevisiae deletion strains, locus YOR316C, strain cot1, active compounds read low) of the same molecule?
Its normalized growth is 0.983.

And the normalized growth (S. cerevisiae deletion strains, locus YPL051W, strain arl3, active compounds read low)?
Its normalized growth is 0.899 (active).

What about the normalized growth (S. cerevisiae deletion strains, locus YPL055C, strain LGE1, active compounds read low) of the same molecule?
The normalized growth was 0.949.

And the normalized growth (S. cerevisiae deletion strains, locus YPL078C, strain atp4, active compounds read low)?
The normalized growth was 0.945.

And the normalized growth (S. cerevisiae deletion strains, locus YPL106C, strain sse1, active compounds read low)?
Its normalized growth is 0.945.

What about the normalized growth (S. cerevisiae deletion strains, locus YPL240C, strain hsp82, active compounds read low) of the same molecule?
Its normalized growth is 0.984.

What about the normalized growth (S. cerevisiae deletion strains, locus YPL241C, strain CIN2, active compounds read low) of the same molecule?
Its normalized growth is 0.992.

What about the normalized growth (S. cerevisiae deletion strains, locus YPL256C, strain CLN2, active compounds read low) of the same molecule?
The normalized growth was 0.959.

And the normalized growth (S. cerevisiae deletion strains, locus YPR119W, strain clb2, active compounds read low)?
Its normalized growth is 0.97.

And the normalized growth (S. cerevisiae deletion strains, locus YPR141C, strain kar3, active compounds read low)?
The normalized growth was 1.

And the normalized growth (S. cerevisiae deletion strains, locus YPR163C, strain tif3, active compounds read low)?
Its normalized growth is 0.969.

And the normalized growth (S. cerevisiae deletion strains, locus YPR167C, strain met16, active compounds read low)?
The normalized growth was 0.989.

What about the normalized growth (S. cerevisiae deletion strains, strain wtn01, active compounds read low) of the same molecule?
The normalized growth was 0.968.

And the normalized growth (S. cerevisiae strains, strain wild type, active compounds read low)?
The normalized growth was 0.982.
